# In PubChem BioAssay:
# Unmarked numbers belong to inactive results. Activity calls are given as the source filed them.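 How the source made its calls: active means fluorescence slope higher than the sample average by over 3 SD (cut at about -0.22 in these data, passing the limit was not always enough); inactive means the rest.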
# Molecular target: Voltage-gated potassium channel subunit beta-2 (Rattus norvegicus) (UniProt P62483)
# Test: KvBeta enzyme negative modulators, primary screen, biochemical, NADPH fluorescence (AID 622);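 further: slope of raw intensity against log time taken from 70 to 1610 s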
# Conditions: recombinant KvBeta, 4-cyanobenzaldehyde reduction, at 10 µM, hits give high values
# Chain of Voltage-gated potassium channel subunit beta-2 (Rattus norvegicus) (P62483 whole entry, looked up): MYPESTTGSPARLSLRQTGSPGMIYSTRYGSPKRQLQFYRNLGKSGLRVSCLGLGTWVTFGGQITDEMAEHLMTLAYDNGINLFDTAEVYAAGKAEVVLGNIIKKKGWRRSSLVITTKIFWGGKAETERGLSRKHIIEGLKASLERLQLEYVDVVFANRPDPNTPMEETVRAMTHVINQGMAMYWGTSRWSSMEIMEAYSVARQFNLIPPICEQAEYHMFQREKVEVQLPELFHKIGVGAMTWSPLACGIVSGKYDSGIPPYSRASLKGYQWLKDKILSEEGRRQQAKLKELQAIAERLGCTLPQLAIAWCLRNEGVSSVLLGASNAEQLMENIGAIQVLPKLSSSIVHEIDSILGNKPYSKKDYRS
row,Structure (SMILES),fluorescence slope
1,Cc1ccc(-c2nnc(SC(C)C#N)n2N)cc1 (stereo not given),-0.587
2,CCOc1ccc2[nH]cc(C(=O)N3CCN(CC)CC3)c(=O)c2c1,-0.539
3,Cn1nnnc1SCC(=O)N1CCN(c2ccccc2)CC1,-0.362
4,CC(C)c1nc(N2CCN(C(=O)c3ccco3)CC2)c2c3c(sc2n1)CCCC3,-0.486
5,CCOc1ccc(OCC)c(NC(=O)CN2CCN(C(=O)c3ccco3)CC2)c1,-0.546
6,O=C(COC(=O)c1cc(S(=O)(=O)N2CCOCC2)cs1)c1ccccc1,-0.485
7,Cn1c(=O)c2c(-c3ccncc3)c3c(nc2n(C)c1=O)-c1ccccc1C3=O,-0.497
8,Nc1c(N2CCCCC2)c(=O)[nH]c(=O)n1-c1ccccc1,-0.456
9,CC(=O)Nc1ccc(S(=O)(=O)N2CCN(C(=O)CCC3CCCC3)CC2)cc1,-0.581
10,COc1cccc(C2CC(c3ccccc3)n3ncnc3N2)c1 (stereo not given),-0.6
11,CCOc1ccc2oc(-c3ccccc3)c(C(=O)N3CCN(CCO)CC3)c2c1,-0.584
12,Cc1cc(NCCN2CCOCC2)n2nc(C)c(-c3ccccc3)c2n1,-0.573
13,COCc1cc(C)nc(Nc2ccc(C)cc2C)c1C#N,-0.461
14,COc1ccccc1-c1nnc(SCC(=O)N2CC(C)CC(C)C2)o1 (stereo not given),-0.411
15,CC(=O)c1cc2c(cc1NC(=O)CN1CCN(C(=O)c3ccco3)CC1)OCO2,-0.548
16,COc1cccc(C2=NOC(C(=O)Nc3cc(C)nn3-c3ccccc3)C2)c1OC (stereo not given),-0.586
17,O=C(O)C1CCCN1c1ncnc2c1oc1ccccc12 (stereo not given),-0.503
18,Cc1ccc(OC(=O)CCC(=O)OCCCC(F)(F)C(F)(F)F)cc1,-0.382
19,O=S(=O)(c1cccc(S(=O)(=O)N2CCC(N3CCCCC3)CC2)c1)N1CCOCC1,-0.469
20,CNc1ccc(C(O)(C(F)(F)F)C(F)(F)F)cc1C(O)(C(F)(F)F)C(F)(F)F,-0.616

row,Structure (SMILES),fluorescence slope
1,Cc1cc(C)n2nc(SCc3nc4ccccc4[nH]3)nc2n1,-0.568
2,Cc1cccc(C(=O)N(C)c2nnc(-c3ccncc3)s2)c1,-0.546
3,CCOC(=O)c1c(C)n(C)c2c(C)cc(O)c(OC(C)=O)c12,-0.467
4,C=CCOC(=O)C1=C(C)NC(=O)NC1c1cn(-c2ccccc2)nc1-c1cccs1 (stereo not given),-0.332
5,CCOc1ccccc1NC(=O)C1CCCN(S(=O)(=O)c2cccc3cccnc23)C1 (stereo not given),-0.55
6,CCOc1ccccc1Nc1nnc(SCC(=O)N2CCCC2)s1,-0.609
7,COC(=O)/C=c1\sc2ncnn2c1=O,-0.624
8,CN(C)CCNc1oc(-c2ccccc2F)nc1C#N,-0.062 (active)
9,O=C(C1CCN(c2nnc(-n3cccc3)s2)CC1)N1CCN(Cc2ccc3c(c2)OCO3)CC1,-0.593
10,COc1ccccc1NC(=O)C1(C)Cc2ccccc2C(=O)O1 (stereo not given),-0.584
11,O=C(Cn1cnc2c(cnn2-c2ccc(F)cc2)c1=O)N1CCN(c2ccccc2)CC1,-0.506
12,Cc1ccnc(N2CCN(C(=O)CSc3nc4ccccc4nc3N3CCCCC3)CC2)c1,-0.333
13,Cc1cccc(C)c1NC(=O)c1cc(S(=O)(=O)N2CCOCC2)ccc1F,-0.302
14,Cc1cc2ccccc2n1CCNC(=O)C1CC1,-0.42
15,COc1ccc(C)cc1NC(=O)CCN1CCCC1,-0.442
16,COCCn1nnnc1C(c1ccc(OC)cc1)N1CCN(c2ccccc2F)CC1 (stereo not given),-0.585
17,CCOc1ccc(NC(=O)CCN2CCN(c3ccccc3)CC2)cc1,-0.261
18,CC(C)Cc1n[nH]c(=O)[nH]1,-0.543
19,CC(=O)C1=C(O)C(=O)N(C2CCCCC2)C1c1ccccc1 (stereo not given),-0.448
20,Cc1nn(-c2ccccc2)c2c1C(O)n1c(nc3ccccc31)S2 (stereo not given),-0.466
